Consider 13 compounds from PubChem BioAssay.

The structures appear in SMILES notation. Calls of active or inactive are those of the source. Unless noted, no rule for the calls is given here.

The nature of assay [1]: HepG2 liver cancer cell viability effects, profiling panel, resazurin fluorescence, 24 h, PK04 Diversity Set (AID 1172). Also: test concentration not given here. To be noted: higher = more signal.
Assay [2] can be described thus: basal S. cerevisiae growth modulation, no modifier, primary screen, OD600, strain BY4716, 24 h, basal condition (AID 1173). To be noted: OD600, 24 h, higher = more signal, called active from +8 up or from −8 down.
The nature of assay [3]: MM1S myeloma cell viability, profiling panel, resazurin fluorescence, basal, 24 h, PK04 Diversity Set (AID 1174).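 Also: MM1S multiple myeloma cell line; test concentration not given here.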 To be noted: higher = more signal, called active from +8 up or from −8 down.
For assay [4], the target named is Dihydroorotate dehydrogenase (quinone), mitochondrial (Plasmodium falciparum (isolate 3D7)) (UniProt Q08210). The assay is described as follows: PfDHODH enzyme inhibitors, primary screen, biochemical, C-terminal His tag, absorbance 600 nm (AID 1175).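 Also: recombinant parasite enzyme with a five histidine tag at its C terminus; test concentration not given here.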 Conditions: DCIP absorbance 600 nm, higher = more signal, called active from +8 up or from −8 down.
Sequence of Dihydroorotate dehydrogenase (quinone), mitochondrial (Plasmodium falciparum (isolate 3D7)) (Q08210 whole entry, looked up): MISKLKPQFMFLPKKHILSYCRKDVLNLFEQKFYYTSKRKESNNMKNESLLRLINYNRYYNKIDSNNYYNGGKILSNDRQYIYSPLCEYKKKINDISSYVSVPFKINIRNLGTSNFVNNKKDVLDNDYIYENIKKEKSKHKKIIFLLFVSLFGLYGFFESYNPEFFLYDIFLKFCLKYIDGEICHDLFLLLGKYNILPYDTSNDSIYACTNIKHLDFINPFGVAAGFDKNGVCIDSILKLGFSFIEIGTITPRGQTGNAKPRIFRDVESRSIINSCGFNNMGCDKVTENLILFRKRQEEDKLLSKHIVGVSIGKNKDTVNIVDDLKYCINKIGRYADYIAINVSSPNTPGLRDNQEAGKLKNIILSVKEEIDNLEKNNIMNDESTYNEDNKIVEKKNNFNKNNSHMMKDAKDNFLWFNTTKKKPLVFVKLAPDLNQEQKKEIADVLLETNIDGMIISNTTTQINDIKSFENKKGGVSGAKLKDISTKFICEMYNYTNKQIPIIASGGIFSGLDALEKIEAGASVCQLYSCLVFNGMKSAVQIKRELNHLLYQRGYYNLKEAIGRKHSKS
The nature of assay [5]: P. aeruginosa biofilm formation inhibitors, primary screen, strain PAO1, LB-PBS medium, absorbance 600 nm (AID 1176). Also: test concentration not given here. Conditions: P. aeruginosa PAO1 growth/biofilm, A600, 12 h; higher = more signal.
Assay [6] can be described thus: S. cerevisiae RM11-1a growth modifiers, primary screen, strain RM11-1a, OD600, basal, 24 h (AID 1177).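 Also: cultures grown under basal conditions with no added stressor; test concentration not given here.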 To be noted: OD600, 24 h, higher = more signal, called active from +8 up or from −8 down.
Assay [7] in a line: E. coli acrAB mutant growth effects, primary screen, E. coli filamentation inducers, strain DRC39, OD650, 24 h (AID 1178).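 Also: growth measured as culture turbidity by optical density at 650 nm; test concentration not given here.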 Conditions: higher = more signal, called active from +8 up or from −8 down.
Assay [8] can be described thus: E. coli acrAB mutant growth effects, primary screen, E. coli filamentation inducers, strain DRC39, OD650, 48 h (AID 1179).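 Also: screen aims at cell division blockers that make cells filament.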 Conditions: E. coli DRC39 delta-acrAB growth, higher = more signal, called active from +8 up or from −8 down.
Assay [9] can be described thus: RPMI8226 myeloma cell viability, profiling panel, resazurin fluorescence, basal, 24 h, PK04 Diversity Set (AID 1180).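 Also: RPMI8826 multiple myeloma cell line at 5000 cells per well; test concentration not given here.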 To be noted: higher = more signal. (In general: The colour change of resazurin is a common sign of viable cells or microbes.)
Assay [10] has as its target E3 ubiquitin-protein ligase XIAP (Homo sapiens) (UniProt P98170). The assay is described as follows: XIAP binders, primary screen, biophysical, small-molecule microarray, fluorescence 635 nm (AID 1181).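 Also: score merges 667 nm emission and signal to noise over triplicate slides.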 Conditions: small-molecule microarray binding, higher = more signal.

Sequence of E3 ubiquitin-protein ligase XIAP (Homo sapiens) (P98170 whole entry, looked up): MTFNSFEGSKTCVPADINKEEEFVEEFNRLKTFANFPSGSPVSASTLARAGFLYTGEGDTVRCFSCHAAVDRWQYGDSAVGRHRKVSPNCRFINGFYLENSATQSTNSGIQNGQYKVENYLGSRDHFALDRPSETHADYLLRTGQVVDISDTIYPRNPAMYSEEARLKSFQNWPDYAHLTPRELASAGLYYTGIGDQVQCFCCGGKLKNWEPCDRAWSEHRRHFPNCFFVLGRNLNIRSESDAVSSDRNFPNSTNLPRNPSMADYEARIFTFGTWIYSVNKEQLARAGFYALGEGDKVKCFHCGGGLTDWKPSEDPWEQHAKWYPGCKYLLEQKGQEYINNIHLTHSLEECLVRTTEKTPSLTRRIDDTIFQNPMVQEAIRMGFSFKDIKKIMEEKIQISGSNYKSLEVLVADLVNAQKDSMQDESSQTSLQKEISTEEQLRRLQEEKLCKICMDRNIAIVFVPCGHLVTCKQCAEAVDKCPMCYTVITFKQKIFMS

Turning to `CCOC(=O)C1=CC[C@@H](c2ccccc2)N(S(=O)(=O)c2ccc(C)cc2)[C@H]1C=Cc1ccccc1`, the z-score in [1] was 1.25; in [2], 1.58 (inactive); in assay [3], -0.0664 (inactive); in assay [5] it was 0.987 (inactive); in assay [6], 0.65 (inactive); in [7], -0.923 (inactive). The z-score in [8] is -0.706 (inactive); in assay [9], -1.42. The composite z-score is -0.382 (inactive) in assay [4] and -0.103 in assay [10].
Take `O=C1C2C=CC(C(O)c3cc(C(F)(F)F)cc(C(F)(F)F)c3)N(Nc3ccccc3F)C2C(=O)N1c1ccccc1` (stereo not given): the z-score was -2.18 in assay [1]; -1.47 (inactive) in [2]; -1.09 (inactive) in assay [3]; 1.11 (inactive) in assay [5]; 0.332 (inactive) in [6]; -2.31 (inactive) in assay [7]. The results for the z-score in assay [8] and in [9] were -0.711 (inactive) and -3.04, respectively. The composite z-score in assay [4] was -0.232 (inactive); in [10], 0.0264.
On to `COc1cc(NN2C(C(O)c3ccccc3)C=CC3C(=O)N(C)C(=O)C32)cc(OC)c1OC` (stereo not given), for which the z-score in assay [1] is -2.2; in [2], 0.758 (inactive); in assay [3], -1.23 (inactive); in assay [5] it was 0.574 (inactive); in assay [6], -0.0472 (inactive); in assay [7] it was -0.466 (inactive). For the same compound, the z-score was -0.882 (inactive) in [8] and -1.32 in assay [9]. For the same compound, the composite z-score in [4] is -2.04 (inactive); in assay [10], 0.0024.
Consider `O=c1cccc(-c2ccco2)o1`, for which the z-score in [1] was -0.675; in assay [2] it was -0.216 (inactive); in assay [3] it was 0.0232 (inactive); in assay [5], 0.092 (inactive); in [6] it was -0.231 (inactive); in [7] it was -0.644 (inactive). In addition, the figures for the z-score in assay [8] and in [9] were -0.338 (inactive) and -0.258, respectively. The values for the composite z-score in assay [4] and in [10] were -1.85 (inactive) and -0.179, respectively.
For the compound `CN1C=C(C(=O)OCCS(C)(=O)=O)C(C(=O)OCCS(C)(=O)=O)=CC(c2ccc(CO)cc2)=CC1c1cccs1` (stereo not given), the z-score in assay [1] was 0.0449; in assay [2], -3.66 (inactive); in [3], -0.727 (inactive); in [5], -0.566 (inactive); in assay [6] it was -0.363 (inactive); in assay [7], 0.0198 (inactive). The z-score is -0.0834 (inactive) in assay [8] and 0.0779 in assay [9]. Further, the composite z-score in assay [4] was -0.927 (inactive); in assay [10], 0.246.
With `CCCC=C(CCC)[C@@H](NS(=O)(=O)c1cccc2cccnc12)c1ccc(-c2ccccc2)cc1`, the z-score in [1] is 1.15; in [2] it was 0.928 (inactive); in assay [3], 1.02 (inactive); in assay [5], -0.787 (inactive); in [6], 0.52 (inactive); in assay [7], -0.24 (inactive). Further, the z-score in assay [8] was -0.342 (inactive); in [9] it was 1.27. The figures for the composite z-score in assay [4] and in assay [10] were -0.0926 (inactive) and 0.072, respectively.
As to `C=C(/C(=C/C[C@H](OC(=O)c1ccncc1)c1ccccc1OCCO)c1cnc2ccccc2c1)C(C)C`, the z-score was 0.495 in assay [1]; -0.147 (inactive) in [2]; -0.632 (inactive) in [3]; 1.07 (inactive) in [5]; -0.07 (inactive) in [6]; 0.395 (inactive) in assay [7]. In addition, the z-score is 0.313 (inactive) in [8] and 0.262 in assay [9]. Moreover, the figures for the composite z-score in assay [4] and in assay [10] were -3.77 (inactive) and -0.0771, respectively.
As for `CCCNC(=O)[C@@]1(C)c2ccccc2C(=O)N(Cc2ccccc2)[C@H]1c1ccc(CO)cc1`, the z-score in assay [1] is -0.0367; in [2] it was -0.312 (inactive); in assay [3], 0.435 (inactive); in assay [5], -0.0065 (inactive); in [6] it was -0.637 (inactive); in [7], 0.503 (inactive). The z-score in assay [8] is -0.105 (inactive); in assay [9] it was 1.67. The composite z-score in assay [4] is -0.0373 (inactive); in assay [10] it was -0.0701.
Take `O=C1N(CCS(=O)(=O)c2ccccc2)Cc2ccccc2[C@@H]2OC(c3ccc(OCCCO)cc3)=N[C@]12CCS(=O)(=O)c1ccccc1`: the z-score in assay [1] was 0.638; in assay [2] it was 1.6 (inactive); in [3], 0.298 (inactive); in [5], 1.71 (inactive); in assay [6] it was 2.85 (inactive); in [7], 0.958 (inactive). In addition, the z-score in assay [8] was 0.31 (inactive); in assay [9] it was -0.458. Also, the composite z-score in assay [4] is 0.324 (inactive); in assay [10], -0.0062.
Regarding `Cc1nc2cc(Br)ccc2c(=O)n1Cc1cccc(O)c1`, the z-score is 0.674 in assay [1]; -0.496 (inactive) in [2]; -1.23 (inactive) in assay [3]; 1.38 (inactive) in assay [5]; 0.0164 (inactive) in assay [6]; 0.381 (inactive) in [7]. Further, the z-score in assay [8] is 0.776 (inactive); in assay [9], -0.505. The results for the composite z-score in assay [4] and in assay [10] were 0.0596 (inactive) and 0.0674, respectively.
Regarding `CCOC(=O)C1=CCN(S(=O)(=O)c2ccc(C)cc2)C1c1ccccc1` (stereo not given), the z-score was -0.17 in [1]; 0.218 (inactive) in [2]; -0.612 (inactive) in assay [3]; 0.449 (inactive) in assay [5]; 0.58 (inactive) in [6]; -0.564 (inactive) in [7]. For the same compound, the z-score is -0.359 (inactive) in [8] and -1.01 in assay [9]. Also, the composite z-score in [4] was -0.551 (inactive); in assay [10], -0.0957.
Take `O=c1cccc(-c2ccc(F)cc2)o1`: the z-score in assay [1] was 0.0278; in assay [2], -0.576 (inactive); in assay [3] it was 0.306 (inactive); in assay [5], -0.088 (inactive); in [6], 0.18 (inactive); in assay [7] it was -0.561 (inactive). Also, the results for the z-score in assay [8] and in assay [9] were -0.165 (inactive) and -0.739, respectively. For the same compound, the composite z-score in [4] was -0.555 (inactive); in assay [10], -0.167.
Turning to `C=C(C)C1CCC(C(O)C2C=CC3C(=O)N(C)C(=O)C3N2Nc2cc(OC)c(OC)c(OC)c2)CC1` (stereo not given), the z-score is -1.15 in assay [1]; 0.552 (inactive) in assay [2]; -0.901 (inactive) in [3]; 0.971 (inactive) in assay [5]; 0.065 (inactive) in assay [6]; -0.274 (inactive) in assay [7]. The z-score in assay [8] was -0.379 (inactive); in [9], -1.27. In addition, the composite z-score was -0.896 (inactive) in assay [4] and 0.153 in assay [10].
